Hit rate of the full screen: of about 2,300 compounds, about 55 (2%) were called active.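 Rule for the calls: active = duplicate-averaged calcium signal over 20% of the ionomycin maximum, relative to buffer baseline; inactive = the rest.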 The entries come from a sample that favours actives as a whole.
assay: compound-evoked intracellular calcium rise – cell-based, counter-screen for TMEM16A inhibitor project, confirmation (AID 652231); conditions: TMEM16A/YFP HEK293, Fluo4 calcium mobilization, at 10 µM; hits give high values;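 for calcium response (% of ionomycin): each well's signal is peak minus trough fluorescence divided by its pre-addition baseline; 0% = buffer wells and 100% = ionomycin wells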

Compound | calcium response (% of ionomycin)
S=C(NCc1ccc(Cl)cc1)NC12CC3CC(CC(C3)C1)C2 | inactive
Cc1ccc(-n2[nH]c(C)c(/C=N/N3C(=O)c4cccc5cccc(c45)C3=O)c2=O)cc1 | 43.5% (active)
CCOC(=O)C(Sc1ncc(C#N)c(N)n1)C(C)C (stereo not drawn) | inactive
Cc1ccc(NC(=O)C(C)c2cccc(C(=O)c3ccccc3)c2)cc1 (stereo not drawn) | 20.5% (active)
COc1ccc(CCC(=O)c2ccc(OC)cc2)cc1 | inactive
CC(C)(C)C(=O)/C(C#N)=C/c1ccc(O)cc1 | inactive
CCN(CC)S(=O)(=O)c1ccc(N(C)Cc2ccc(C(F)(F)F)cc2)nc1 | inactive
Cc1nc2ccccc2cc1OCc1ccc(F)cc1 | inactive
O=C1c2ccccc2C(Nc2ccc3c(c2)OCCO3)N1Cc1ccco1 (stereo not drawn) | inactive
COc1ccc(Cl)cc1NC(=O)CCS(=O)(=O)c1cc2c(cc1C)NC(=O)CO2 | inactive
COc1cccc(CNS(=O)(=O)c2ccc3c(c2)CC(C)N3C(=O)C2CCC2)c1 (stereo not drawn) | inactive
N#Cc1nc(N)nc(N(c2ccccc2)c2ccccc2)n1 | inactive
CC(=O)c1c(C)[nH]c(C(=O)COC(=O)c2cccc(S(=O)(=O)N(C)c3ccccc3)c2)c1C | inactive
CCOC(=O)N1CCN(C(=O)c2ccc3c(c2)N(Cc2ccc(C)cc2)CCS3)CC1 | inactive
O=C(COC(=O)CCc1c[nH]c(=O)[nH]1)Nc1ccccc1Cl | inactive
COc1ccc(CN(C)C(=O)CC(c2ccccc2)c2ccccc2)cc1 | inactive
Cc1ccccc1-n1nnnc1SCCCC(=O)c1ccc(F)cc1 | inactive
O=S1(=O)CCN(Cc2ccccc2Cl)CC1 | inactive
CC1=NN(c2cccc(Cl)c2)C(=O)C12CC(C)=C(C)CS2 (stereo not drawn) | inactive
COc1cc(CC(=O)Nc2nc(-c3ccc(F)c(F)c3)cs2)cc(OC)c1OC | inactive
O=C(N/N=C/c1cc(Cl)cc([N+](=O)[O-])c1O)C(O)(c1ccccc1)c1ccccc1 | inactive
Cc1ccc(N2C(=O)S/C(=C/c3cn(C)c4ccccc34)C2=O)cc1 | inactive
CN(Cc1cccnc1)C(=O)c1cc(COc2ccc3ncccc3c2)on1 | inactive

Compound | calcium response (% of ionomycin)
Cn1c(=O)n(C)c2cc(S(=O)(=O)N3CCCc4ccccc43)ccc21 | inactive
CCCOc1ccc(Cc2c(Cl)nc(SC)nc2NC)cc1 | inactive
CC(NC(=O)c1ccco1)C(=O)Nc1nc(-c2ccccn2)cs1 (stereo not drawn) | inactive
O=C(CN1CCN(C(=S)NC2CCCC2)CC1)Nc1ccc(Oc2ccccc2)cc1 | inactive
COc1ccc2[nH]cc(/C=C(/C#N)S(=O)(=O)c3ccccc3)c2c1 | inactive
Cc1ccc(NC(=O)CN(C)CC(=O)Nc2cccc(F)c2)cc1[N+](=O)[O-] | inactive
COC(=O)c1ccc(COC(=O)c2c(C)nn(Cc3ccccc3Cl)c2Cl)o1 | inactive
CCCc1cc(=S)n2c([nH]c3ccccc32)c1C#N | inactive
C=CCSc1nsc(NC(=O)Nc2cccc(C(C)=O)c2)n1 | inactive
CCc1cc2c(N3CCN(c4nnc(CC)s4)CC3)ncnc2s1 | inactive
CC(C)CNC(=S)NNC(=O)c1nn(C)cc1Cl | inactive
Cc1cccc(-n2c(SCC(N)=O)nc3c(c2=O)C2(CCCCC2)Cc2ccccc2-3)c1 | inactive
N#CC1=C(SCc2ccccc2)NC(=O)C(C#N)C12CCCC2 (stereo not drawn) | inactive
Cc1ccc(-c2noc(CSc3nnnn3-c3ccccc3)n2)cc1 | inactive
c1ccc(-c2nnc(SCc3nc4ccccc4[nH]3)o2)cc1 | inactive
O=c1cc(C(F)(F)F)[nH]c(=O)n1C1CCCCC1 | inactive
O=C(CNCCC1=CCCCC1)Nc1ccccc1N1CCCCCC1 | inactive
O=C(NCCc1ccc2c(c1)OCCO2)c1cc2ccccc2o1 | inactive
COc1ccc(-c2nc(CCNC(=O)c3ccc(Br)o3)cs2)cc1 | inactive
CCCCn1ccnc1C(=O)c1cccc(S(=O)(=O)N2c3ccccc3CC2C)c1 (stereo not drawn) | inactive
Cc1nc(SCC(=O)N2CCc3ccccc3C2)c2c(C)c(C)sc2n1 | inactive
Cc1cc(C)cc(NS(=O)(=O)c2ccc(Oc3ncc(C(F)(F)F)cc3Cl)cc2)c1 | inactive
COc1ccc(CNc2nnnn2C)cc1 | inactive

Compound | calcium response (% of ionomycin)
COc1ccc(-n2c(C)cc(C(=O)CSc3nnc(-c4cccs4)o3)c2C)cc1 | inactive
COc1ccc(NC(=O)C2=CC(c3ccc(OC)c(OC)c3)=NS(=O)(=O)N2C)cc1 | inactive
CCC(=O)Nc1ccc2nc(C)n(Cc3ccccc3Cl)c(=O)c2c1 | inactive
Cc1ccc(C)c(N2CCN(C(=O)CCCCn3c(=O)[nH]c4ccccc4c3=O)CC2)c1 | inactive
O=C(COc1ccccc1)NCc1ccc2c(c1)OCO2 | inactive
CCn1nccc1C(=O)Nc1ccc(S(=O)(=O)NC23CC4CC(CC(C4)C2)C3)cc1 | inactive
Cc1[nH]n(-c2cccc(Cl)c2)c(=O)c1-c1ccc(Cl)cc1 | inactive
N#Cc1nc(COc2ccc(-c3ccccc3)cc2)oc1NCc1cccnc1 | inactive
O=C(Nc1cccc(S(=O)(=O)Nc2ccc(Cl)cc2)c1)c1ccc2c(c1)OCCO2 | inactive
O=C1NC(=O)C2C1C(c1ccc([N+](=O)[O-])cc1)=NN2Cc1ccccc1 (stereo not drawn) | inactive
O=C(Nc1ccccc1)c1ccccc1NC(=O)C(F)(F)F | inactive
CCCCCc1ccc(-c2ccc(C(=O)O)cc2)nc1 | inactive
CSc1nnc2c(n1)OC(c1ccsc1)N(C(C)=O)c1ccccc1-2 (stereo not drawn) | inactive
Cn1c(CCN2CCCCCC2)nc2cc(NC(=O)Nc3ccccc3)ccc21 | inactive
CCOC(=O)N1CC=C2C(C#N)=C(N)C(C#N)(C#N)[C@H](c3cccs3)[C@H]2C1 | inactive
CCCC(=O)Nc1ccccc1N1CCN(C(=O)c2ccccc2)CC1 | inactive
CN(C)c1cc[n+](Cc2ccccc2)cc1 | inactive
Cc1ccc(N)cc1-n1c(C)ccc1C | inactive
Fc1ccc2[nH]c3c(N4CCSCC4)ncnc3c2c1 | inactive
CCOC(=O)c1cccc(NC(=O)CCn2nnc3ccccc32)c1 | inactive
S=C(NCC1CCCO1)N1CCN(c2ccc(Cl)c(Cl)c2)CC1 (stereo not drawn) | inactive
CCCCNC(=O)CSc1nc2n[nH]c(C)c2c(=N)n1-c1cccc(Cl)c1C | inactive
